Laboratory results: PubChem BioAssay (NCI)
The panel holds about 83,000 compounds, 20% with a hit somewhere; the sample as a whole holds those more often.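 A percent growth of 40 corresponds to 60% growth inhibition; 0 means no net growth; -100 means all cells died. Active threshold: below 10.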 Values without a mark were called inactive. The source made the active and inactive calls.

What was measured:
Assay in all cases: NCI-60 one-dose screen, 48 h (100 = growth as untreated, 0 = no growth, -100 = all killed)
Details in all cases: 10 µM
SR leukemia = test system: SR leukemia
OVCAR-8 ovarian = test system: OVCAR-8 ovarian
OVCAR-5 ovarian = test system: OVCAR-5 ovarian
OVCAR-4 ovarian = test system: OVCAR-4 ovarian
SK-OV-3 ovarian = test system: SK-OV-3 ovarian
IGROV1 ovarian = test system: IGROV1 ovarian
OVCAR-3 ovarian = test system: OVCAR-3 ovarian
HS 578T breast = test system: HS 578T breast
NCI/ADR-RES ovarian = test system: NCI/ADR-RES ovarian
T-47D breast = test system: T-47D breast
BT-549 breast = test system: BT-549 breast
MDA-MB-435 melanoma = test system: MDA-MB-435 melanoma
SW-620 colon = test system: SW-620 colon
MCF7 breast = test system: MCF7 breast
HCT-116 colon = test system: HCT-116 colon
HCC-2998 colon = test system: HCC-2998 colon
KM12 colon = test system: KM12 colon

Row | Structure (SMILES) | growth (SR leukemia) | growth (OVCAR-8 ovarian) | growth (OVCAR-5 ovarian) | growth (OVCAR-4 ovarian) | growth (SK-OV-3 ovarian) | growth (IGROV1 ovarian) | growth (OVCAR-3 ovarian) | growth (HS 578T breast) | growth (NCI/ADR-RES ovarian) | growth (T-47D breast) | growth (BT-549 breast) | growth (MDA-MB-435 melanoma) | growth (SW-620 colon) | growth (MCF7 breast) | growth (HCT-116 colon) | growth (HCC-2998 colon) | growth (KM12 colon)
1 | O=C(CCCNC(=O)c1nc(-c2ccccc2)n(-c2ccccc2)n1)NO | 106% | 96.9% | 118% | 118% | 97% | 101% | 108% | 105% | 109% | 94% | 106% | 109% | 106% | 92% | 85.6% | 98.9% | 110%
2 | O=C(Nc1cc([N+](=O)[O-])c2[nH]c(=O)c3ccccc3c2c1)C(F)(F)F | 52.3% | 77.2% | 104% | 92.6% | 81.2% | 93.6% | 106% | 105% | 76.9% | 105% | 86.5% | 102% | 64.5% | 82% | 56.5% | 89.3% | 87.2%
3 | COc1cc2c3c(n(C4CCNCC4)c(=O)c2cc1OC)-c1cc2c(cc1C3=O)OCO2 | -24.4% (active) | -43.1% (active) | -66.8% (active) | -23.4% (active) | -42.2% (active) | -57.1% (active) | -88.9% (active) | -48.5% (active) | -39.8% (active) | -51.1% (active) | -58% (active) | -44.1% (active) | -73.2% (active) | -53.8% (active) | -60.7% (active) | -95% (active) | -79.6% (active)
4 | CCOC(=O)c1sc2ncnc(Nc3ccc4c(cnn4C(=O)Nc4ccccc4)c3)c2c1C | 27.9% | 51.7% | 98.9% | -1.84% (active) | 73.2% | 87.1% | 67.8% | 41.6% | 49.2% | 51.5% | 48.9% | 54.2% | 50% | 55.8% | 34.4% | 98.4% | 65.5%
5 | O=S(=O)(NCCCNc1nccc(-c2cn(-c3ccccc3)nc2-c2ccc(Cl)c(O)c2)n1)c1ccccc1 | 42% | 59.5% | 118% | 71.1% | 83.8% | 73.5% | 66.8% | 67.3% | 33.3% | 42.9% | 75.9% | 68.7% | 102% | 33% | 53.1% | 91.6% | 56.7%
6 | O=C1CCn2c1c(O)c1ccccc1c2=O | 95.1% | 103% | 114% | 104% | 103% | 116% | 118% | 93.6% | 103% | 94.5% | 113% | 99.5% | 101% | 94.8% | 107% | 109% | 109%
7 | O=C1c2c(c3c4ccccc4n(CCCCCCN4CCOCC4)c3c3[nH]c4ccccc4c23)C(=O)N1O | -26.2% (active) | 3.72% (active) | 127% | 103% | 93% | 40.6% | 88.7% | 106% | 43.9% | 79.9% | 91.9% | 56.4% | 4.79% (active) | 6.49% (active) | -16% (active) | 87.8% | 78%
8 | CC(C)(C)OC(=O)CN1CCc2c(sc3ncnc(N/N=C/c4ccccc4Br)c23)C1 | 37.6% | 61.5% | 92.3% | 74.7% | 109% | 50.6% | 69% | 77% | 71.7% | 47.3% | 82.9% | 80.5% | 60.6% | 3.49% (active) | 48.7% | 76.3% | 80%
9 | CC[C@@H](C(=O)[C@H](C)[C@H](O)[C@@H](C)[C@H]1O[C@H]([C@@H](CC)C(=O)N(CC)CC)CC[C@H]1C)C1O[C@]2(C=C[C@@H](O)[C@]3(CC[C@@](C)([C@H]4CC[C@](O)(CC)[C@H](C)O4)O3)O2)[C@H](C)C[C@@H]1C (some centres undefined) | 55.5% | 25.4% | 32% | 28.2% | 20.8% | 19.8% | 14.3% | 24.1% | 5.44% (active) | 17% | 37.1% | 26.3% | 18.5% | 10.4% | 10.8% | 22.1% | 29.6%
10 | C=CCn1c(SCC(=O)Nc2ccc(C(=O)/C=C/c3ccc(Cl)cc3)cc2)nnc1-c1cc(-c2ccccc2)nc2ccccc12 | 6.5% (active) | 26.4% | 90.4% | 44.1% | 100% | -62% (active) | 63.7% | 86.3% | 78.9% | 84.6% | 64.2% | 77.9% | 5.4% (active) | 12.2% | -22.9% (active) | 87.4% | 76.5%
11 | CC[C@@H](C(=O)[C@@H](C)[C@@H](O)[C@H](C)[C@@H]1O[C@@H]([C@@H](CC)C(=O)N(CC)CC)CC[C@@H]1C)C1O[C@]2(C=CC(=O)[C@]3(CC[C@@](C)([C@H]4CC[C@](O)(CC)[C@H](C)O4)O3)O2)[C@H](C)C[C@@H]1C (some centres undefined) | 41.1% | 29% | 29.7% | 34.3% | 49.8% | 34.9% | 21.6% | 28.4% | 10.5% | 16.2% | 43.8% | 30.2% | 25.3% | 5.81% (active) | 5.97% (active) | 29% | 40.9%
12 | Cc1cn(-c2cccc(NC(=O)c3ccc(C)c(Nc4nccc(-c5cccnc5)n4)c3)c2)cn1 | 1.26% (active) | 0.284% (active) | 41.3% | -58.1% (active) | -54.2% (active) | -11.7% (active) | -33.7% (active) | -8.85% (active) | 7.25% (active) | 46% | -39.4% (active) | -27.8% (active) | 20.2% | -24.6% (active) | -87.4% (active) | 41.7% | -94.9% (active)
